An excerpt weighted towards active compounds, which were near 1.9% of everything screened.
ATG4B inh: ATG4B protease inhibitors, primary screen, biochemical, fluorescence, uHTS | ATG4B cleavage of LC3-PLA2, NBD-HPC fluorescence, 1 h | inhibition, % at 8.33 µM | actives 0.51% (n = 340,000); in the data active means inhibition above about 40%
DSG3 Ab inh: inhibitors of pemphigus antibody binding to DSG3, primary screen, biochemical, bead-based, flow cytometry, scFv-GFP; AID 588358, 2011; Desmoglein-3 (Homo sapiens), P32926; binding (percent of control), % at 10 µM; DSG3-coupled beads, scFv-anti-DSG3-GFP binding; hits give low values; actives 0.48% (n = 310,000);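 active means binding more than 3 SD below its plate's average and above zero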;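 further: hits lower antibody fragment binding to DSG3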
NSD2 HMT inh: NSD2 histone methyltransferase inhibitors, primary screen, biochemical, AlphaScreen, single concentration, set 2; actives 0.54% (n = 310,000); inhibition, % at 12.5 µM; NSD2 peptide methylation, 120 min; Histone-lysine N-methyltransferase NSD2 (Homo sapiens), O96028
N-glyco inh: increase of ERlucT glycosylation luciferase signal, primary screen, N-linked glycosylation inhibitor project, D54 ERlucT cells, luminescence, set 2; actives 0.23% (n = 360,000); reporter increase, % at 12.5 µM; D54 ERlucT glycosylation luciferase reporter, 24 h; percent of 100 nM tunicamycin response;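 active means mean luciferase reporter signal, scaled so untreated is 0 and the glycosylation-blocking control 100, at or above a set limit in every replicate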;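 further: luciferase carries N-glycosylation sites so blocking glycosylation raises the light; 0% = median of neutral control wells and 100% = median of 100 nM tunicamycin wells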
Vif inh: HIV Vif self-association inhibitors, primary screen, imaging, HEK293T, single point; actives 0.35% (n = 340,000); inhibition, % at 7.49 µM; AID 602346, 2012; HEK293T cells, Vif self-association by quenched fluorescence, 24 h; in the data active means inhibition above about 50%, passing the limit was not always enough
CaV13 FRET inh: Primary screen for inhibitors of IQ motif and Ca2+-dependent inactivation inhibitor domain binding in CACNA1D, Förster resonance energy transfer in living cells, …; HEK cells, CFP/YFP FRET ICDI-IQ, plate reader, 10 min; percent FRET-ratio fall versus neutral wells; inhibition, % at 12.3 µM; actives 0.098% (n = 340,000); AID 743397;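 active means mean replicate inhibition of at least 30% and at least 1% of replicates passing that level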;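 further: 0% = median of the neutral control wells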
ATG4B conf: ATG4B protease inhibitors, retest, confirmation, biochemical, fluorescence, single concentration. shares compounds with ATG4B inh. ATG4B protease fluorescent substrate cleavage assay. inhibition, % at 8.33 µM. actives 92% (n = 320); in the data active means inhibition above about 39%
PLA2 counter: PLA2 enzyme inhibition, counter-screen for ATG4B inhibitor project, biochemical, single concentration, uHTS hits; shares compounds with ATG4B inh; purified PLA2, NBD-C6-HPC fluorescence, 45 min; inhibition, % at 8.33 µM; actives 66% (n = 1,600); AID 588402, 2011
* hit, by the source's call; ? = inconclusive; . = not tested or not shown. Unless noted, no stated cut-off is given here; in the data, active means inhibition above about 50%; inactive means the rest.

SMILES	ATG4B inh	DSG3 Ab inh	NSD2 HMT inh	N-glyco inh	Vif inh	CaV13 FRET inh	PLA2 counter	others
CN1CCN(CCCNC(=O)c2cn(C3CCCCC3)c(=O)c3c2c2ccccc2n3C)CC1	-5	99	-5	-3	1	.	.
CCn1cnc2c1c(=O)n(CC(=O)OC)c(=O)n2Cc1ccccc1	-4	103	-2	5	-9	-6	.
Cc1ccc(CNC(=O)/C=C/c2ccc(S(=O)(=O)NCc3ccco3)cc2)cc1	-12	110	2	-2	-15	-3	.
CC(NC(=O)COc1ccccc1-c1ccccc1)c1ccccc1 (stereo not drawn)	42*	110	-1	-4	-1	-5	52*
Cn1cccc1C(=O)NC(=O)COC(=O)c1cc(S(=O)(=O)N2CCCCC2)ccc1Cl	51*	99	-2	2	-2	1	52*
Cc1ccccc1/C=C1\CCCc2ccccc2C1=O	53*	.	-1	-8	-4	-4	61*
COc1cc(C(=O)Oc2cccc(C(=S)N3CCOCC3)c2)cc(OC)c1OC	2	103	0	1	0	.	.
Cc1ccsc1/C=C1\CCc2ccccc2C1=O	46*	80	7	-19	-1	-5	68*
Cc1cc(C=C2C(=O)c3ccccc3C2=O)c(C)n1-c1ccccc1	45*	95	9	-17	-7	-11	-6	ATG4B conf=67*
O=C(CSCc1cccc(Cl)c1)Nc1ccccc1-c1ccccc1	47*	123	-3	-5	1	4	51*
CC(C)OC(=O)C1C(=O)CC(C)(O)C(C(=O)OC(C)C)C1c1cccc([N+](=O)[O-])c1 (stereo not drawn)	-10	102	0	-1	-4	-19	.
Cc1cc(/C=C2\Cc3ccccc3C2=O)c(C)n1-c1ccccc1	62*	116	-5	-18	.	-7	62*
S=c1[nH]c(-c2ccccc2)cn1/N=C/c1ccc(Br)cc1	10	98	-2	1	-1	-6	.
CS(=O)(=O)c1ncc(Cl)c(C(=O)Nc2ccc(N3CCOCC3)cc2)n1	-11	118	.	-15	11	.	.
CCCCC(OC(=O)c1cc2occc2n1C)C(=O)NCC1CCCO1 (stereo not drawn)	4	84	-1	2	3	-9	.
CCCC(C(=O)NC1CCCC1)N(C(=O)Cn1nnc(-c2ccc(C)o2)n1)c1ccccc1F (stereo not drawn)	-6	.	1	-1	4	-2	.
S=C(NCc1ccccc1)Nc1cccc(Cl)c1	50*	100	-5	0	-1	-3	43	ATG4B conf=59*
COc1ccccc1-c1cc(C(F)(F)F)nc(S(=O)(=O)CCCC(=O)NC(C)C)n1	-13	102	-2	-7	?	.	.
CCOc1ccccc1NC(=O)c1nnn(-c2ccc3c(c2)OCCO3)c1N	0	109	-1	-3	-2	-4	.
Cc1cccc(C)c1NC(=O)c1ccc(-n2cnnn2)cc1	4	.	-7	3	5	-4	.
O=C(O)c1ccc(Cl)c(S(=O)(=O)N(Cc2ccccc2)c2ccccc2)c1	4	102	1	-1	12	-19	.
CN(C)Cc1c(O)ccc2c3c(c(=O)oc12)CCCCC3	9	99	1	1	-7	-5	.
Cc1nc2nc(SCC(=O)c3ccc([N+](=O)[O-])cc3)[nH]c2cc1Br	3	95	-2	1	2	-2	.

High-throughput results: PubChem BioAssay, several laboratories
